{
  "source": "PubChem BioAssay AID1963322",
  "about": "(National Center for Advancing Translational Sciences (NCATS), 2024)",
  "note": "Records with an inconclusive call do not appear. Values without a mark were called inactive. The source made the active and inactive calls. The call rests on the fitted dose curve.",
  "data": [
    {"molecular_target": "cAMP-dependent protein kinase catalytic subunit alpha (Homo sapiens) (UniProt P17612)", "assay": "Protein Kinase A (PKA-HiBiT) SDR gain of signal screen", "settings": "PKA-HiBiT structural dynamics response (SDR), luminescence gain of signal; series mostly up to 32.9 µM; activity change, positive = signal gain: at the top concentration", "in_short": "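PKA-N-HiBiT enzyme at 10 nM final was preincubated with compounds for 30 min at room temperature, protected from light. Nano-Glo HiBiT reagent was then added for 10 min, and luminescence was read by CCD imager. H-89 served as positive control.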", "units": {"activity change, positive = signal gain": "%"}, "values": [
      {"smiles": "O=C(O)C1(Cc2cccc(Nc3nccs3)n2)CCC(Oc2cccc(Cl)c2F)CC1", "note": "(stereo unspecified)", "Potency": "14.5 µM (active)"},
      {"smiles": "O=C(Nc1cc(C(F)(F)F)ccc1N1CCCCC1)c1ccncc1", "activity change, positive = signal gain": 3.42},
      {"smiles": "c1ccc(-c2oc3ncnc(NC[C@@H]4CCCO4)c3c2-c2ccccc2)cc1", "activity change, positive = signal gain": 5.8},
      {"smiles": "Cn1cc(-c2[nH]c3cc(NC(=O)[C@H](N)C4CCCCC4)cc4c3c2C=NNC4=O)cn1", "Potency": "0.6 µM (active)"},
      {"smiles": "O=S(=O)(/N=C/c1c(O)ccc2ccccc12)c1cccs1", "activity change, positive = signal gain": 11},
      {"smiles": "Cc1cc(-c2cc(O)ccc2Cl)cc2nnc(Nc3ccc(OCCN4CCCC4)cc3)nc12", "activity change, positive = signal gain": -11.2},
      {"smiles": "Cc1ccc(C(=O)Nc2ccc(CN3CCN(C)CC3)c(C(F)(F)F)c2)cc1C#Cc1cnc2[nH]ncc2c1", "activity change, positive = signal gain": 7.29},
      {"smiles": "COc1cc(NC(=O)c2cccc(-n3cc(NC(=O)Nc4cccc(C)c4)cn3)c2)cc(OC)c1OC", "activity change, positive = signal gain": 1.34},
      {"smiles": "Cc1nc2ccc(-n3ncc(C(=O)c4cc5ccccc5[nH]4)c3N)cc2[nH]1", "activity change, positive = signal gain": 4.86},
      {"smiles": "O=C(Nc1ccc(OC(F)(F)F)cc1)c1sccc1NCc1ccnc2ccccc12", "activity change, positive = signal gain": 10.2},
      {"smiles": "CCN1C(=O)CNc2ncc(-c3ccc(-c4ncn[nH]4)nc3C)nc21", "activity change, positive = signal gain": -1.23},
      {"smiles": "Cc1ccccc1-n1c([C@H](C)Nc2nc(N)nc3nc[nH]c23)nc2cccc(C)c2c1=O", "activity change, positive = signal gain": 5.87},
      {"smiles": "Cc1ccc(-n2nc(C(C)(C)C)cc2NC(=O)NCc2cc(F)ccc2Oc2ccc3c(cnn3CCO)c2)cc1", "activity change, positive = signal gain": -20.1},
      {"smiles": "C=CC(=O)Nc1cccc(Oc2nc(Nc3ccc(N4CCN(C)CC4)cc3OC)ncc2Cl)c1", "activity change, positive = signal gain": 2.43},
      {"smiles": "Cc1cc(Nc2ncc3cc(-c4c(Cl)cccc4Cl)c(=O)n(C)c3n2)ccc1F", "activity change, positive = signal gain": -18.3},
      {"smiles": "CC(C)(C)n1nc(-c2cccc3ccccc23)c2c(N)ncnc21", "activity change, positive = signal gain": 9.35},
      {"smiles": "COc1cc(N2CCN(C)CC2)ccc1Nc1nc(N)c(C(=O)c2c(Cl)cccc2Cl)s1", "activity change, positive = signal gain": -3.27},
      {"smiles": "COc1cc(N2CCOCC2)ccc1Nc1ncc(Cl)c(Nc2ccccc2NS(C)(=O)=O)n1", "Potency": "1.34 µM (active)"},
      {"smiles": "CN(c1ncccc1CNc1nc(Nc2ccc3c(c2)CC(=O)N3)ncc1C(F)(F)F)S(C)(=O)=O", "Potency": "4.41 µM (active)"},
      {"smiles": "Cc1cc(Nc2cc(N3CCN(C)CC3)nc(Sc3ccc(NC(=O)C4CC4)cc3)n2)n[nH]1", "activity change, positive = signal gain": -6.42},
      {"smiles": "CCn1nc(C2CCN(C(=O)CCO)CC2)nc1-c1cnc(N)c(-c2nnc(C(C)(C)C)o2)n1", "activity change, positive = signal gain": 7.07},
      {"smiles": "Cc1ccc(C(=O)Nc2ccc(Oc3cc4cnn(C)c4cc3-c3cn[nH]c3)c(F)c2)c(=O)n1-c1ccc(F)cc1", "activity change, positive = signal gain": 8.3},
      {"smiles": "Cn1ncc(NC(=O)c2nc(-c3c(F)cccc3F)sc2N)c1N1CC[C@@H](N)[C@H](F)CC1", "Potency": "0.7 µM (active)"},
      {"smiles": "Cn1cc(-c2cc3c(N4CCN(c5ncc([C@@](C)(N)c6ccc(F)cc6)cn5)CC4)ncnn3c2)cn1", "activity change, positive = signal gain": 11.1},
      {"smiles": "COc1cc(N2CCC(N3CCN(C)CC3)CC2)ccc1Nc1ncc(Cl)c(Nc2ccccc2P(C)(C)=O)n1", "Potency": "5.55 µM (active)"},
      {"smiles": "CNc1ncc2cc(-c3cc(NC(=O)NCCC(C)(C)C)c(F)cc3C)c(C)nc2n1", "activity change, positive = signal gain": 2.19},
      {"smiles": "CC[C@@](C)(Nc1ccnc(-c2c[nH]c3ncccc23)n1)C(=O)NCC(F)(F)F", "Potency": "12 µM (active)"},
      {"smiles": "Cc1cc(Nc2ncc3c(n2)N(C)C(=O)N(c2cc(NC(=O)c4cccc(C(F)(F)F)c4)ccc2C)C3)n(C)n1", "activity change, positive = signal gain": 2.14},
      {"smiles": "C[C@@H]1CN(CC(=O)Nc2ccc3c(c2)Cc2cccc(-c4cc(=O)cc(N5CCOCC5)o4)c2S3)C[C@H](C)O1", "activity change, positive = signal gain": -4.67},
      {"smiles": "FC(F)(F)c1ccc(/C=C/c2nc(COc3ccc(CCCCn4ccnn4)cc3)co2)cc1", "activity change, positive = signal gain": 7.11},
      {"smiles": "CC(C)(NS(=O)(=O)c1ccc2c(Cl)cnc(N=C(N)N)c2c1)C(=O)O", "activity change, positive = signal gain": 8.27},
      {"smiles": "Nc1ncnc2c1c(-c1cnc3[nH]ccc3c1)nn2C1CCCC1", "activity change, positive = signal gain": 13.7},
      {"smiles": "C=CC(=O)Nc1cc2c(Nc3ccc(F)c(Cl)c3)ncnc2cc1OCCCN1CCOCC1", "activity change, positive = signal gain": 4.93},
      {"smiles": "CNC(=O)c1ccccc1Nc1nc(Nc2ccc(N3CCOCC3)cc2OC)ncc1Cl", "activity change, positive = signal gain": 19.9},
      {"smiles": "COc1ccc(CNC(=O)Nc2ncc([N+](=O)[O-])s2)cc1", "activity change, positive = signal gain": -0.27},
      {"smiles": "COc1ccccc1-c1c[nH]c2ncc(-c3cncc(C(=O)N(C)C)c3)cc12", "activity change, positive = signal gain": 14.2}
    ]}
  ]
}
